Experimental data taken from PubChem BioAssay (Tox21).
Several values for one entry are separate records, joined by “and”; a condition that tells them apart may be missing. Equal values may be shown once. Results filed as inconclusive are left out. Where a call stands in place of a potency, no number is given. Some compounds were tested as several samples or in several runs, with calls that do not always agree. Activity calls are given as the source filed them. Unless noted, the call rests on the fitted dose curve; in most records, active means well fitted curve in the direction sought with a large enough effect in the repeat runs; inconclusive means weak or mixed curves; inactive means no such curve, though single readings can be large; an effect the other way counts as inactive or inconclusive.

Experiments:
[1] = A CellTox Green Cytotoxicity Assay to monitor cytotoxicity in HepG2 cells - 8 hour (AID 1224890); further: nearly all actives have a fitted effect of over 45% in size; further: potency means the concentration at half of the fitted maximal effect
How it was run: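 HepG2 cells were seeded together with the CellTox Green dye at 600 cells/well, left 5 h at 37 C/5% CO2, then given compounds in DMSO. Fluorescence from dye bound to dead-cell DNA was read repeatedly over 40 h of treatment at 37 C.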

[2] = qHTS assay to identify small molecule antagonists of the estrogen receptor alpha (ER-alpha) signaling pathway using the BG1 cell line in the presence of 0.1 nM 17-beta-estradiol - cell viability counter screen (AID 1259241); further: nearly all actives have a fitted effect of over 40% in size; further: potency means the concentration at half of the fitted maximal effect
How it was run: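 VM7Luc4E2, 4,000 cells/well, phenol red-free medium + 10% charcoal-stripped FBS; 24 hr plating; cpd + 0.1 nM E2 final, 22 hr 37C/5% CO2; CellTiter-Fluor 30 min, fluorescence.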

[3] = qHTS assay to identify small molecule antagonists of the androgen receptor (AR) signaling pathway using the MDA cell line in the presence of 0.5 nM R1881 - cell viability counter screen (AID 1259242); further: nearly all actives have a fitted effect of over 45% in size; further: potency means the concentration at half of the fitted maximal effect
How it was run: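 MDA-kb2 cells (human breast carcinoma, stably carrying MMTV-luciferase reporter) were exposed to compounds with 0.5 nM R1881 (final) for 16 hr at 37C, 0% CO2; viability then read as live-cell protease fluorescence (CellTiter-Fluor, 30 min) in the same wells.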

[4] = target: Estrogen receptor (Homo sapiens) (UniProt P03372); assay: qHTS assay to identify small molecule antagonists of the estrogen receptor alpha (ER-alpha) signaling pathway using the BG1 cell line in the presence of 0.1 nM 17-beta-estradiol (AID 1259244); further: nearly all actives have a fitted effect of over 50% in size; further: potency means the concentration at half of the fitted maximal effect
Sequence of Estrogen receptor (Homo sapiens) (P03372 whole entry, looked up): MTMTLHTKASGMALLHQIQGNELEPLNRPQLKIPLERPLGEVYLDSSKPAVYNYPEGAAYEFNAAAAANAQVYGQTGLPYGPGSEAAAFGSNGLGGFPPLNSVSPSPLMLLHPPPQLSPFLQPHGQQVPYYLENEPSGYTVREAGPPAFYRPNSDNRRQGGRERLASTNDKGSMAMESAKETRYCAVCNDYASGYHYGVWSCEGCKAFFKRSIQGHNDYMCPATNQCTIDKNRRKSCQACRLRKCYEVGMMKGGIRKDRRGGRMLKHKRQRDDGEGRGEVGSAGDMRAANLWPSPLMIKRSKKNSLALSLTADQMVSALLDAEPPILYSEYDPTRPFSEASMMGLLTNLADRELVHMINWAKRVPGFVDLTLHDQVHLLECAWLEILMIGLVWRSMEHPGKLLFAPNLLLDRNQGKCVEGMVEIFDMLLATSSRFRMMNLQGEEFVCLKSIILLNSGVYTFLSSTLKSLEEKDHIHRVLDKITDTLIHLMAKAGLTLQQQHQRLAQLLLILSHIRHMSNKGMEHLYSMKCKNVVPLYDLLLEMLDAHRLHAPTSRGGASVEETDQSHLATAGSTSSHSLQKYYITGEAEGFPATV
How it was run: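 VM7Luc4E2 cells (endogenous full-length ER-alpha, stable 4xERE-luciferase) were grown 5 days in phenol red-free medium with charcoal-stripped FBS, then exposed 22 h at 37C to compounds plus 0.1 nM (final) 17beta-estradiol; ONE-Glo luminescence read-out.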

[5] = qHTS assay to identify small molecule phospholipidosis (PLD) inducers (AID 1259344; active means well fitted curve in the direction sought with a large enough effect; an effect the other way counts as inactive or inconclusive; further: potency means the concentration at half of the fitted maximal effect)
How it was run: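 Fluorescent phospholipid staining (LipidTOX Red) measured by automated microscopy in fixed HepG2 cells after 24 h treatment; nuclei counterstained with Hoechst 33342; amiodarone as reference inducer.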

[6] = qHTS assay to identify small molecule HDAC inhibitors - cell viability counter screen (AID 1259365); further: series mostly up to about 92 µM; nearly all actives have a fitted effect of over 50% in size
How it was run: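 Luminescence from CellTiter-Glo, developed 30min at room temperature, reports viability of wild-type HCT-116 cells treated 2hr with compounds at 37 C and 5% CO2 after overnight plating.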

[7] = qHTS assay to identify small molecule agonists of the sonic hedgehog signaling (Shh) pathway - cell viability counter screen (AID 1259366); further: nearly all actives have a fitted effect of over 50% in size; further: potency means the concentration at half of the fitted maximal effect
How it was run: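 Cytotoxicity counter screen run in the same wells as the Shh reporter assay. NIH/3T3 cells carrying a Gli1 response element–driven luciferase were treated with DMSO-dissolved compounds for 24hr, and live-cell protease activity was measured with CellTiter-Fluor.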

[8] = qHTS assay to identify small molecule antagonists of the sonic hedgehog signaling (Shh) pathway - cell viability counter screen (AID 1259367); further: nearly all actives have a fitted effect of over 55% in size; further: potency means the concentration at half of the fitted maximal effect
How it was run: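 Using CellTiter-Fluor, viability of Gli1-Luc reporter 3T3 cells is read by fluorescence in the wells used for the Shh luciferase assay. Treatment lasts 23 hr with conditioned medium, then reagent 1 hr at 37C.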

[9] = qHTS assay to identify small molecule HDAC inhibitors (AID 1259364); further: top concentration of the series differs between compounds; nearly all actives have a fitted effect of over 45% in size
How it was run: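 Wild-type HCT-116 cells were plated overnight, exposed to compounds for 2 h at 37 °C, then given HDAC-Glo class I/II luminogenic reagent for 30 min at room temperature before luminescence was read.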

[10] = target: Androgen receptor (Homo sapiens) (UniProt P10275); assay: qHTS assay to identify small molecule antagonists of the androgen receptor (AR) signaling pathway using the MDA cell line in the presence of 0.5 nM R1881 (AID 1259243); further: nearly all actives have a fitted effect of over 50% in size; further: potency means the concentration at half of the fitted maximal effect
Sequence of Androgen receptor (Homo sapiens) (P10275 whole entry, looked up): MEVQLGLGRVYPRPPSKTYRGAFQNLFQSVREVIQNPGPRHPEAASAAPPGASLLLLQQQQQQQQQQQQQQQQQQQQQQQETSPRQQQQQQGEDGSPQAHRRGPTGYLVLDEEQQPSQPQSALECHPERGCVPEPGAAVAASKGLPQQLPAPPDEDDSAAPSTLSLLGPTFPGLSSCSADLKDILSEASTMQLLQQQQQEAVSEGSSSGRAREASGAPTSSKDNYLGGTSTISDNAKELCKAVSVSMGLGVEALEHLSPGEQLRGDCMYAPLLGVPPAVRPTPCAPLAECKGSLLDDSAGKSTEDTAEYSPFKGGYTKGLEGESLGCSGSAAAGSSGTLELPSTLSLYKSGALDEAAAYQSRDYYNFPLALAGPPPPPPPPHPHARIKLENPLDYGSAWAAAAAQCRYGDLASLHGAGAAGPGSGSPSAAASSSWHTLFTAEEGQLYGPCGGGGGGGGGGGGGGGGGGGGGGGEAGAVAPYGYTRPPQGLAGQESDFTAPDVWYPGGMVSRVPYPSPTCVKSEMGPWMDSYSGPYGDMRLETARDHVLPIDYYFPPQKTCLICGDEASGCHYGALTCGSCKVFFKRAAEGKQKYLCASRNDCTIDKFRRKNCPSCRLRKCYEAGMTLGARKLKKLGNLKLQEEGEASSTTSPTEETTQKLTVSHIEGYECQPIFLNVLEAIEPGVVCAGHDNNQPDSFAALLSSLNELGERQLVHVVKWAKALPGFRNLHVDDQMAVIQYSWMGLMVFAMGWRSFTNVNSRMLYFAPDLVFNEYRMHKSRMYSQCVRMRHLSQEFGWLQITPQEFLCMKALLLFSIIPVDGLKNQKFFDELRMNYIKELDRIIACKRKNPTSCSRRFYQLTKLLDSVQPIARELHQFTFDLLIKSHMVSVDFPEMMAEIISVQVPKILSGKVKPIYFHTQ
How it was run: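 MDA-kb2 human breast carcinoma cells carrying an MMTV-luciferase reporter (AR- and GR-responsive) were plated, rested 5 hr at 37C, dosed with compounds, then stimulated with 0.5 nM R1881 (final) for 16 hr; luminescence was read after ONE-Glo.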

Row | SMILES | Potency [1] | Potency [2] | Potency [3] | Potency [4] | Potency [5] | outcome [6] | Potency [7] | Potency [8] | Potency [9] | Potency [10]
1 | CC(=O)Oc1ccccc1C(=O)Nc1ncc([N+](=O)[O-])s1 | inactive | 16.8 µM (active) | 11.1 µM (active) and 11.9 µM (active) | inactive | inactive | inactive | 22.1 µM (active) and 26.6 µM (active) | 24.8 µM (active) and 26.6 µM (active) |  | 
2 | c1cc(-c2ccncc2)ccn1 | inactive | inactive | inactive | inactive |  | inactive | inactive | inactive | inactive | 
3 | CC(C)(C)NC(=O)[C@H]1CC[C@H]2[C@@H]3CC[C@H]4NC(=O)C=C[C@]4(C)[C@H]3CC[C@]12C | inactive | inactive | inactive | inactive | inactive | inactive | inactive | inactive | inactive | 
4 | CCC(C)CO (stereo not drawn) | inactive and 49 µM (active) | inactive | inactive | inactive |  | inactive | inactive | inactive | inactive | 
5 | OCCO | inactive | inactive | inactive | inactive |  | inactive | inactive | inactive | inactive | inactive
6 | c1ccc2sc(SSN3CCOCC3)nc2c1 | inactive | inactive | inactive | inactive |  | inactive | 48.5 µM (active) | 54.4 µM (active) | inactive | 
7 | CC(=O)C1(C)CC2=C(CCCC2(C)C)CC1C (stereo not drawn) | inactive | inactive | inactive |  |  | inactive | inactive | inactive |  | inactive
8 | Cc1c(C(N)=O)cc([N+](=O)[O-])cc1[N+](=O)[O-] | inactive | inactive | inactive | inactive | inactive | inactive | inactive | inactive |  | 
9 | O=S(=O)(O)c1ccc(O)cc1 | inactive | inactive | inactive | inactive | inactive | inactive | inactive | inactive | inactive | 
10 | CCOCCOCCO | inactive | inactive | inactive |  |  | inactive | inactive | inactive | inactive | inactive
11 | CC1=CC2C3CC(C=C3C)C2C1 (stereo not drawn) | inactive and 38.9 µM (active) | inactive | inactive | inactive |  | inactive | inactive | inactive | inactive | 
12 | CC(C(=O)O)c1cccc(C(=O)c2ccccc2)c1 (stereo not drawn) | inactive | inactive | inactive | inactive | inactive | inactive | inactive | inactive |  | 
13 | CN(C)CCC=C1c2ccccc2CCc2ccccc21 | inactive | inactive | inactive | 54.5 µM (active) and inactive | 7.08 µM (active) | inactive | 68.6 µM (active) and inactive | 27.3 µM (active) and inactive | inactive | 
14 | C#C[C@]1(O)CC[C@H]2[C@@H]3CCC4=Cc5oncc5C[C@]4(C)[C@H]3CC[C@@]21C | inactive | inactive | inactive | 30.6 µM (active) | inactive | inactive | inactive | inactive | inactive | 
15 | Cn1cnc([N+](=O)[O-])c1Sc1ncnc2nc[nH]c12 | inactive | inactive | inactive | inactive | inactive | inactive |  | 19.2 µM (active) |  | 
16 | c1ccc2cc(Nc3ccc(Nc4ccc5ccccc5c4)cc3)ccc2c1 | inactive | inactive | inactive |  |  | inactive | inactive | inactive |  | inactive
17 | COC(C)COC(C)COC(C)CO (stereo not drawn) | inactive | inactive | inactive | inactive |  | inactive | inactive | inactive |  | inactive
18 | Oc1ccc(O)cc1 | inactive | inactive | inactive | inactive | inactive | inactive | 10.8 µM (active) and 24.3 µM (active) and 26.6 µM (active) | 30.5 µM (active) and 54.5 µM (active) | inactive | 
19 | Cc1[nH]c(=O)c(C#N)cc1-c1ccncc1 | inactive | inactive | inactive | inactive | inactive | inactive | inactive | inactive | inactive | 
20 | CC1=CCC(C(C)(C)O)CC1 (stereo not drawn) | inactive | inactive | inactive | inactive | inactive | inactive | inactive | inactive | inactive | inactive
21 | O=C(Nc1ccc(Cl)cc1)Nc1ccc(Cl)c(Cl)c1 | inactive | inactive | 21.7 µM (active) and 23.7 µM (active) | 21.6 µM (active) and 12.2 µM (active) and 16.8 µM (active) | inactive | inactive | inactive | inactive | inactive | 17.1 µM (active) and 13.7 µM (active) and 13.3 µM (active)
22 | Cc1cccc(N(C)C(=S)Oc2ccc3ccccc3c2)c1 | inactive | inactive | inactive | inactive | inactive | inactive | inactive | inactive | inactive | 
23 | OC1CCCCCCCCCCC1 | 43.6 µM (active) | inactive | inactive | inactive |  | inactive | inactive | inactive | inactive | 
